Assay outcomes: PubChem, National Center for Advancing Translational Sciences (NCATS)
SW480 rereplic – induces DNA re-replication in SW480 colon adenocarcinoma cells. 340,000 tested, 1.8% active. AID 624297. SW480 DNA re-replication, Hoechst DNA content imaging, 48 h. Potency, µM (top dose mostly 46.1 µM), for inactives: at the highest dose re-replication activation, usual class: activators; note: % of control where 0% means no effect; nearly all actives have a fitted effect of over 55% in size
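Treated cells incubate 48 hr (37 C, 5% CO2), are stained 40 min with Hoechst, and nuclear fluorescence is enumerated; a rise in nuclei with high DNA signal marks re-replication.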
ELG1 DNA repair – ELG1-dependent DNA repair inhibition; HEK293T ELG1-luciferase reporter, luminescence, 16 h; DNA damage induced by 5-fluorouridine; Potency, µM (top dose mostly 46.1 µM), without a hit: at the top dose activity change, negative = inhibition, most hits filed as inhibitors; 330,000 tested, 2.3% active; AID 504467; note: % is set by controls: 0 for no effect and ±100 for the full control effect; nearly all actives have a fitted effect of over 55% in size
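Quantitative HTS, concentration-response format. 2,000 cells/well co-treated with 5-fluorouridine and compound, 16 hr in 5% CO2 at 37 °C; ONE-Glo luminescence read after 30 min.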
RORgamma inh – inhibitors of mouse ROR gamma transcriptional activity | Drosophila S2 Gal4-RORgamma UAS-luciferase reporter, 20 h | 310,000 tested, 5.4% active | Potency, µM (doses to about 53.6 µM), for the others: at the top dose activity change, negative = inhibition, actives largely listed as inhibitors; note: % is set by controls: 0 for no effect and ±100 for the full control effect; nearly all actives have a fitted effect of over 60% in size
Target sequence (P51450 whole entry, looked up, the tested form may be a part): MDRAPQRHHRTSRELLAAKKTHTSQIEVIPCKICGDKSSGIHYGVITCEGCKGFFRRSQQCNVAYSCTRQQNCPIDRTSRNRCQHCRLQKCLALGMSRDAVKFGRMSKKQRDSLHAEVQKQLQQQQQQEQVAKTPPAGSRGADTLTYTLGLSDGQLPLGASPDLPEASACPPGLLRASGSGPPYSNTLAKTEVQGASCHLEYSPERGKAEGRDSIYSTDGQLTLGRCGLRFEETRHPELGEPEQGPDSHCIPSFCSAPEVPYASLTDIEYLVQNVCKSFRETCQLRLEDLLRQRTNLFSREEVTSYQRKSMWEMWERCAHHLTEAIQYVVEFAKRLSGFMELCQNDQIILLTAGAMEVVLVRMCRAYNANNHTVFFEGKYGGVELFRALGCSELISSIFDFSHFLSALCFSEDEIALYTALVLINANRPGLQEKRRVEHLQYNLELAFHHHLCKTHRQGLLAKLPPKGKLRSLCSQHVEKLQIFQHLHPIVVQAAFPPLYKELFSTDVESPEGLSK
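ROR gamma transcriptional activity was tracked as Gal4-UAS luciferase output in stably transfected Drosophila Schneider cells, with compound added 1 hr before 700 uM copper sulfate induction and a 20 hr ambient-temperature incubation.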
Gal4-VP16 FLuc – counter-screen for ROR gamma inhibitors: Gal4-VP16 reporter. Drosophila S2 Gal4-VP16 UAS-luciferase, luminescence, 20 h. Potency, µM (titrated, usually from 53.6 µM), without a hit: at the highest dose activity, negative = inhibition, most hits filed as inhibitors. 310,000 tested, 3.5% active. AID 2546;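 note: Gal4-VP16 expression switched on by copper sulfate through the metallothionein promoter; % is set by controls: 0 for no effect and ±100 for the full control effect; nearly all actives have a fitted effect of over 50% in size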
MCF10A rerep – induces DNA re-replication in MCF 10a normal breast cells; MCF 10A DNA re-replication, Hoechst nuclear intensity, 48 h; Potency, µM (doses to about 46.1 µM), inactives show top-dose activity, positive = re-replication, usual class: activators; 350,000 tested, 2.9% active; note: % of control where 0% means no effect; nearly all actives have a fitted effect of over 50% in size
Active calls of the source: *; u = inconclusive; x = not tested or not shown; [ ] = another dose, or the depositor's remark. Sampled rows, rich in hits. Any-hit rate of the full collection: about 10%. Calls come from the whole dose curve; as a rule, active = well fitted curve in the direction sought with a large enough effect; inconclusive = small, poorly fitted or top-dose-only effect, or another doubt; inactive = no such curve, though single readings can be large; an effect the other way counts as inactive or inconclusive. Potency is the fitted concentration of half-maximal effect.

SMILES | SW480 rereplic | ELG1 DNA repair | RORgamma inh | Gal4-VP16 FLuc | MCF10A rerep
O=C1c2ccccc2-n2c1nc1ccccc1c2=O | 1.2µM* | u | u | 4% | 8%
CCOC(=O)C1CCN(C(=O)c2ccc3c(c2)C(=O)N(c2ccccc2C)C3=O)CC1 | -8% | 20% | x | x | 0%
COc1ccc(NC(=O)Cc2ccc(Cl)c(Cl)c2)cn1 | 3% | 8% | 32% | -7% | 0%
Cc1c(CC(=O)O)c(=O)oc2cc3occ(-c4ccc(F)cc4)c3cc12 | -8% | 22% | 0% | 2% | 12%
CC(C)CC(=O)NC(c1cccs1)c1ccc2cccnc2c1O (stereo unspecified) | 0.82µM* | -19% | 1% | -13% | u
O=C(COC(=O)c1cc(S(=O)(=O)N2CCOCC2)ccc1F)NCc1ccco1 | -4% | 1% | 0% | 0% | 3%
CCN(CC(=O)Nc1ccc(OC)c(Cl)c1)CC(=O)NC(C)C | -12% | -5% | -10% | 8%[10 µM] | 0%
O=C(Nc1cccc(Cl)c1)Nc1nccs1 | 1% | u | -11% | 9% | 9%
Nc1nonc1-n1nnc(C(=O)N/N=C/C=C/c2ccccc2)c1CSC1=NCCS1 | u | u | 1.4µM* | 3.2µM* | u
Cc1ccc(S(=O)(=O)N2CCOC2C(Cl)(Cl)Cl)cc1 (stereo unspecified) | 0% | -18% | 5% | 6% | 1%
CC(=O)N1N=C2c3ccccc3CCC2C1c1ccc(F)cc1 (stereo unspecified) | 4% | u | 22% | 4% | u
S=c1[nH]nc(-c2ccco2)n1/N=C/c1ccc(Cl)c(Cl)c1 | 1% | 16% | 5.6µM* | 5.6µM* | u
Cc1sc(NC(=O)C2=COCCO2)c(C(N)=O)c1C | -3% | u | x | x | 2%
O=C1Nc2ccc3c(c2C1=Cc1cc2c(cc1Br)OCO2)OCO3 | 18µM* | x | x | x | 5.2µM*
Clc1cc(CSc2ccccc2)nc(-c2ccccc2)n1 | 4% | 12% | -16% | u | u
CC(=O)c1sc(Nc2nc3cc4c(cc3s2)OCO4)nc1C | 21µM* | u | 5µM* | -13% | 18µM*
Cc1[nH]c2ccc(C(=O)OCC(=O)NC3(C#N)CCCCC3)cc2c1C | -76% | 13% | x | x | 9%
C=CCOC(=O)c1[nH]c2c(c1C)C(=O)CC(c1ccco1)C2 (stereo unspecified) | 0.18µM* | -3% | u | -10% | u
Cc1cc(C)c[n+](C2=C([O-])c3ccccc3C(=O)/C2=N\S(=O)(=O)c2cccs2)c1 | 2.9µM* | 12µM* | 32% | -2% | u
Cc1cc(C)nc(NS(=O)(=O)c2ccc(NC(=O)c3ccc(O)cc3O)cc2)n1 | 0% | 0% | 28% | 7% | 1%
CCOC(=O)c1c(NC(=S)Nc2ccccc2)sc2c1CCCCC2 | -6% | 14% | 2.5µM* | 4µM* | -4%
Cc1ccc(NC(=O)NC2CCCCCCC2)c(C)c1 | 5% | 3% | -6% | -22% | -1%
O=c1[nH]c(NCCO)nc2c1C1(CCCC1)Cc1ccccc1-2 | -1% | -5% | 33% | -22% | u
CCOC(=O)c1ccc(NC(=O)c2nc[nH]c2C(=O)NCCCCCNC(=O)OC(C)(C)C)cc1 | -53% | 16µM* | 11µM* | u | 20%
O=C(Nc1nc2ccccc2n1CCOc1ccccc1)c1ccco1 | u | u | 2µM* | 5µM* | 5%
SMILES | SW480 rereplic | ELG1 DNA repair | RORgamma inh | Gal4-VP16 FLuc | MCF10A rerep
Cc1cccc(N/N=C/c2ccccc2O)c1 | -1% | u | -18% | 7% | u
CCCC1OC2CC3C4CCC5=CC(=O)C=CC5(C)C4C(O)CC3(C)[C@]2(C(=O)CO)O1 (stereo partly specified) | x | x | u | 2% | x
COc1cccc(-c2nc(NCc3ccc(OC)cc3OC)c3ccccc3n2)c1 | x | x | -10% | 5% | x
N#CC1(NC(=O)CSc2nnc(C3CC3)n2C2CC2)CCCCC1 | -4% | 17% | x | x | -4%
CCOC(=O)C1=C(C)NC2=C(C(=O)CC(c3cccs3)C2)C1c1cccs1 (stereo unspecified) | u | u | u | 0% | 20µM*
Cc1nc2c3cc(Cl)ccc3n(CCN3CCCCC3)c2s1 | 15µM* | -10% | -28% | 9% | 18µM*
CN(C)CCNC(=O)c1cc2c(s1)-c1ccc(Cl)cc1SC2 | u | u | 10µM* | u | 21µM*
COc1ccc(C2CC(c3ccccc3)n3nc(NC(=O)c4cccs4)nc3N2)cc1 (stereo unspecified) | 0% | u | 3.5µM* | 5µM* | -6%
COc1ccc(C(=O)O/N=C(\N)c2ccc(OC)c(OC)c2)c(OC)c1 | 1% | u | -20% | -11% | 19%
O=C(CN1CCOCC1)Nc1ccc(Br)cn1 | 21µM* | 13% | -2% | 11% | u
COc1ccc(CCC(=O)NCc2cccc(C(F)(F)F)c2)cc1 | -16% | 0% | 4% | 0% | -11%
COc1cc(/C=C(\C#N)C(=O)NC2CCCCC2)ccc1OCc1ccc(C(=O)O)cc1 | 4% | -27% | 13µM* | u | 22%
CSCCC(NS(=O)(=O)c1ccc2c(c1)OCCO2)C(=O)N(C)Cc1ccc(C)cc1 (stereo unspecified) | 18% | -22% | 29% | -12% | u
C=CCn1c(-c2ccc(F)cc2)n[nH]c1=S | 1% | 15% | 7.9µM* | u | 4%
COc1ccc(-c2nc3ccccn3c2NCc2ccc3c(c2)OCO3)cc1 | -7%[9.22 µM] | u | u | -23% | u
CC(OC(=O)C1CCN(S(=O)(=O)c2ccccc2C(F)(F)F)CC1)C(=O)N(C)Cc1ccccc1 (stereo unspecified) | -6% | -19% | u | -9% | 16%
COc1ccccc1-c1cn[nH]c1-c1ccc(OCc2ccccc2F)cc1O | u | -16% | 8.9µM* | u | 7.3µM*
CNc1cnn(-c2ccccc2)c(=O)c1Cl | -3% | 23% | 21% | 14% | -52%
Cc1ccnc(NC(=O)c2cccc(S(=O)(=O)N3CCCC3)c2)c1 | -9% | u | 21% | -2% | -1%
O=C(C[C@H]1C/C=C\CCCCC(=O)OC[C@H]2CCCN2C1=O)N[C@H](CO)Cc1ccccc1 | -8% | 19% | x | x | 2%
COCCN=C1NN=C(c2ccc(C)c([N+](=O)[O-])c2)CS1 | -8% | u | 13µM* | -16% | -3%
Oc1cccc2ccc(/C=C/c3ccccc3Br)nc12 | 6.5µM* | u | 4µM* | 3.2µM* | u
Oc1c(Cl)cc(Cl)cc1C=Nc1ccc(Br)cc1 | -2%[9.22 µM] | 1% | u | -6% | 16%
COc1ccc(C(=O)NCCC2=CCCCC2)cc1OC1CCN(C(C)C)CC1 | 0% | u | 31% | 9% | u
CC(C)(CNC(=O)/C=C/c1ccc(F)cc1)CNC(=O)/C=C/c1ccc(F)cc1 | -2% | 23µM* | u | 2% | -4%
